Screens (PubChem BioAssay)
A selection: hits, their analogues and other compounds. The true share with any hit is near 4.7%.
TRHR PAM = TRH receptor (human) allosteric enhancement; P34981; TRHR cells, fluo-8 calcium fluorescence, EC20 TRH enhancement; enhancement, % at 2 µM; 0.66% of 360,000 active; in the data active means enhancement above about 30%; further: 0% is about no effect
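TRHR-expressing cells loaded with fluo-8 calcium dye were read kinetically (ex 480/em 530) during compound addition, then stimulated with an EC20 of TRH (10 nM final). Enhancement of the Gq-mediated intracellular calcium response was scored.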
D1 ag = agonists of human D1 dopamine receptor. HEK293 T-REx D1 cells, calcium flux, agonist mode. 1% of 360,000 active. AID 504660. activation, % at 2 µM; further: 0% is about no effect
Target sequence (P21728 whole entry, looked up): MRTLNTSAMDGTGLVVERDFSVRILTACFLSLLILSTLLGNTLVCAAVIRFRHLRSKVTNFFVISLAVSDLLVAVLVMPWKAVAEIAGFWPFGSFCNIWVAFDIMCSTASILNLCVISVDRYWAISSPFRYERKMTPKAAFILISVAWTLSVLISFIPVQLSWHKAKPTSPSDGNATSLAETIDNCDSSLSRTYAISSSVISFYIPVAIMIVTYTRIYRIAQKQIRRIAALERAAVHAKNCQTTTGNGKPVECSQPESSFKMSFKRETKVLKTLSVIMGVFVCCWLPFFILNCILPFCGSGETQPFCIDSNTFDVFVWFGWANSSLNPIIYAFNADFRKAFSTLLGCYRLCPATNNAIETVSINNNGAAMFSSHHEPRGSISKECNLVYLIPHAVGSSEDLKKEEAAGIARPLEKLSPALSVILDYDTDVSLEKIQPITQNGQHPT
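Agonism was scored from calcium flux recorded over 180 s (1 read/s) after pintool compound addition, following a 10-cycle baseline. Cells were inducible force-coupled HEK293 TREx D1, plated overnight at 30 C and loaded with no-wash calcium dye.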
D1 PAM = enhances dopamine response at the human D1 receptor | P21728 | HEK293 TREx D1 cells, calcium flux, dopamine EC20 potentiation | potentiation, % at 10 µM | 0.036% of 360,000 active | AID 504651; in the data active means potentiation above about 30%; further: 0% is about no effect
D1 antagonist = antagonists of human D1 dopamine receptor. P21728. HEK293 TREx D1 cells, calcium flux, dopamine EC80; active compounds read low. activity change, negative = inhibition, % at 10 µM. 3.2% of 360,000 active; in the data active means activity change below about -30%; further: on the % scale 0 is the no-effect control and ±100 the full control effect
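Allosteric or orthosteric antagonism assessed as attenuation of the calcium response to EC80 dopamine, added 180 s after compound, in induced HEK293 Trex D1 cells loaded with no-wash calcium dye.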
TRHR ag = agonists of human TRH receptor; P34981; TRHR cells, calcium flux fluo-8, FDSS agonist mode; activation, % at 2 µM; 0.18% of 360,000 active; AID 493084; further: 0% is about no effect
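In this calcium-flux screen, cells bearing human TRHR are dye-loaded with fluo-8, baselined for 10 cycles, then exposed to library compounds; positive kinetic calcium responses during the agonist phase mark hits, with TRH as control.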
Active calls of the source: *; x = no result given. Unless noted, no stated cut-off is given here; in the data, active means activation above about 30%; inactive means the rest.

SMILES	TRHR PAM	D1 ag	D1 PAM	D1 antagonist	TRHR ag
COc1ccc2oc(=O)c(-c3csc(/C(C#N)=C/c4ccc(F)cc4)n3)cc2c1	2.4	-1.4	0.6	-30.8*	1.0
Cn1c(=O)n(C)c2cc([N+](=O)[O-])c(N3CCN(C(=O)c4cccc(Cl)c4)CC3)cc21	37.9*	3.8	-4.0	-14.4	0.3
CC(=O)c1csc(-c2ccccc2)n1	5.6	-1.0	-9.4	-54.6*	-0.3
O=C(Nc1cc(C(F)(F)F)ccc1Cl)C(O)Cc1ccccc1 (stereo unspecified)	2.4	1.9	-4.5	22.1	-1.4
COc1cccc2cc(C(=O)N3CCN(c4ccccn4)CC3)c(=O)oc12	1.7	8.7	3.0	-36.7*	0.1
CCCn1nc(C(=O)NNC(=O)CCCOc2ccc(C)cc2)c2ccccc2c1=O	5.8	2.0	8.4	5.3	-0.3
CC[C@@]12C(=O)N(c3cccc(F)c3)C(=O)N1[C@H](c1ccc(Cl)cc1)[C@@H]1C(=O)N(C3CCCCC3)C(=O)[C@@H]12	3.1	4.7	-2.5	9.4	0.4
O=C1c2ccccc2C(=O)N1C1CCCCC1	5.1	4.2	-6.2	-26.5	0.5
O=Cc1c[nH]c2ccccc12	0.1	0.5	7.2	-54.9*	-1.2
COc1cc(CC(=O)OCC(=O)Nc2sccc2C(N)=O)cc(OC)c1OC	-3.1	11.0	-0.8	-27.1	0.8
Cc1nnc(SCC(=O)Nc2cccc(S(=O)(=O)N(C)c3ccccc3)c2)s1	3.6	34.3*	-1.5	5.6	0.3
C=CCn1cnnc1SCC(=O)Nc1cccnc1Cl	-3.0	11.3	5.0	9.9	0.6
O=C(Nc1ccc(Cl)cc1)N1CCC(c2nc(-c3ccc(F)cc3)no2)CC1	-12.6	21.4	-9.1	-49.9*	1.5
CCCn1c(-c2cccc(F)c2)nc2c1c(=O)[nH]c(=O)n2Cc1ccccc1	-3.6	3.5	x	-1.1	-0.5
CC(C)CCn1c(=O)c2cccnc2n(CC(=O)Nc2ccccc2)c1=O	7.5	-0.5	-4.0	-2.2	0.0
Cc1cc2oc(C(=O)N(Cc3ccco3)Cc3ccccc3Cl)c(C)c2cc1C	41.4*	17.7	-0.9	11.2	2.4
O=C(NCC(c1ccc2c(c1)OCO2)N1CCN(c2ccccc2)CC1)C(=O)Nc1cccc(F)c1 (stereo unspecified)	3.0	2.3	-0.2	1.2	0.8
CN(C)CCCN(C(=O)c1ccc(S(=O)(=O)N2CCOCC2)cc1)c1nc2cc3c(cc2s1)OCO3	2.9	1.1	-1.1	-0.6	0.8
CCOC(=O)C1CCN(C(=O)Cn2cc(C(=O)C3CC3)c3ccccc32)CC1	2.4	-0.8	0.5	-7.1	-0.3
Cc1cc(/C=C2\SC(=S)NC2=O)c(C)n1C1CC1	-7.5	21.4	-5.4	-9.6	14.3
CCCCS(=O)(=O)c1oc(-c2cccs2)nc1S(=O)(=O)c1ccc(F)cc1	-1.1	81.1*	4.2	1.0	1.5
Cc1ccc(C(=O)NC2CCCC2)s1	32.4*	2.3	-8.0	-15.8	-0.1
CCOc1cc(C(=O)N(Cc2nc(-c3ccc(C)cc3)no2)C(C)C)cc(OCC)c1OCC	-1.3	19.1	1.0	-35.1*	0.6
CSC1=NSC2=NC(=O)/C(=C\c3ccc(OC(=O)c4ccco4)cc3)C(=N)N12	1.3	4.0	-6.5	-9.9	0.4
Cc1cc(/C=C(\C#N)C(N)=O)c(C)n1-c1ccc(N2CCOCC2)c([N+](=O)[O-])c1	5.3	12.3	-9.7	-32.0*	0.2
SMILES	TRHR PAM	D1 ag	D1 PAM	D1 antagonist	TRHR ag
O=C(CSc1ncc(S(=O)(=O)c2ccc(Cl)cc2)c(=O)[nH]1)Nc1cccc(C(F)(F)F)c1	-2.2	0.4	3.5	-31.6*	-0.2
O=C(NC1CCCCC1)C1CCCN(S(=O)(=O)c2cccc3cccnc23)C1 (stereo unspecified)	-2.3	0.5	-9.6	-30.2*	-0.6
CCOc1cc(S(=O)(=O)n2ccnc2)ccc1Br	1.0	1.1	0.7	-2.7	-3.4
Brc1cccc(CN2CCN(c3ncccn3)CC2)c1	3.5	2.6	2.6	-8.2	-0.2
CCc1ccc(NC(=O)C(CC)c2ccccc2)cc1 (stereo unspecified)	-8.6	41.4*	13.8	3.0	12.3
COc1ccc(C2=C(N3CCN(c4cccc(C)c4C)CC3)c3ccccc3C2=O)cc1	-3.9	0.9	0.3	-7.4	-0.2
Oc1c(C(c2ccccc2F)N2CCCCC2)sc2nc(-c3ccco3)nn12 (stereo unspecified)	-6.5	-3.7	0.2	x	0.4
CCn1cc2nc(SCc3cccc(OC)c3)n(Cc3ccc(Cl)cc3)c(=O)c2n1	14.2	13.1	0.9	4.9	-1.6
COc1ccccc1N1CC(C)(C)C(=O)N(C(=O)c2ccc(C)cc2)C1=S	-0.6	4.9	-2.4	-44.5*	0.2
CCCCn1c(C)cc2c(c1=O)C1O[C@](c3ccsc3)(Cc3ccccc31)O2	33.0*	1.8	4.2	4.6	0.1
COc1ccccc1C(=O)NCCC(=O)Nc1ncccc1O	-1.0	3.1	-6.2	-4.3	-0.1
Cc1ccc(-n2c(C)c(C)c3c(NCCN(C)C)ncnc32)cc1	-1.2	0.1	-10.3	-38.0*	-0.4
CCN(CC)C(=O)c1cccc(NC(=O)c2ccc3c(=O)n4c(nc3c2)CCC4)c1	5.4	1.5	-6.8	-40.5*	0.1
CN1CCc2sc(NC(=O)Cc3ccccc3)c(C(=O)Nc3ccc(Cl)cc3)c2C1	3.4	22.9	-5.5	-52.6*	0.6
COc1ccc(OCC(=O)N/N=C2/C=C(C)CC2)cc1	33.2*	0.2	-2.7	12.4	0.2
CCOc1ccc(S(=O)(=O)N2CCCC(C(=O)Nc3cc(C)cc(C)c3)C2)cc1 (stereo unspecified)	-0.2	4.0	3.0	-5.8	-0.6
CN(CC(=O)Nc1ccc(Cl)cc1)C(=O)c1ccc(N2CCCC2=O)cc1	2.8	1.8	-7.1	-39.2*	1.5
CCOC(=O)c1cccc(NC(=O)CCc2nc(-c3ccc(C)cc3)no2)c1	4.6	31.4*	3.9	-21.7	-0.3
c1ccc(C2CNCCc3ccccc32)cc1 (stereo unspecified)	-10.2	15.3	-18.5	-42.2*	0.4
COc1cccc(NC(=O)C(Cc2ccccc2)NS(=O)(=O)c2ccc3c(c2)oc(=O)n3C)c1 (stereo unspecified)	0.5	2.9	-2.4	-11.4	0.5
CC(=O)Nc1ccc(N=Cc2c(O)c(C(=O)Nc3ccccc3)cc3ccccc23)cc1	-0.6	185.9*	4.5	-20.2	108.7*
COc1ccccc1C1NC(=O)NC(C)=C1C(=O)OCc1ccccc1 (stereo unspecified)	-0.9	0.3	-14.7	2.2	-0.5
CCCn1c2ccccc2c2cnn(CC(=O)N3CCN(c4ccccc4)CC3)c(=O)c21	2.9	-1.5	-4.8	4.5	-0.5
CCCCNC(=S)N(CCCN(C)C)Cc1cc2cc3c(cc2[nH]c1=O)OCO3	2.4	-0.1	-5.5	1.6	-0.4
CC1=C(C(=O)OC(C)C)C(c2cccs2)C(C(=O)OC(C)C)=C(C)N1	2.1	6.6	-5.0	-32.2*	-0.6
